How the values were obtained:
Details in all cases: concentration: 1 μM, replicates: in singlicate; n = 1
[1] = system: T1, ERK4
T1 construct: gene MAPK4

[2] = system: T2, ERK5
T2 construct: gene MAPK7

[3] = system: T3, ERK8
T3 construct: gene MAPK15

[4] = system: ERN1
[5] = system: T4, FAK
T4 construct: gene PTK2

[6] = system: FER
[7] = system: FES
[8] = system: FGFR1
[9] = system: FGFR2
[10] = system: FGFR3
[11] = system: FGFR4
[12] = system: FGR
[13] = system: FLT1
[14] = system: FLT3-autoinhibited
[15] = system: FLT3
[16] = system: FLT4
[17] = system: FRK
[18] = system: FYN
[19] = system: GAK
[20] = system: T5, GCN2(Kin.Dom.2,S808G)
T5 construct: gene EIF2AK4
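Also: KINOMEscan kinase panel screen.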

## OCCOCCn1ccc2ncnc(Nc3ccc(Oc4cccc(Cl)c4)c(Cl)c3)c21
[1]
  %Inh: 0%
[2]
  %Inh: 0%
[3]
  %Inh: 0%
[4]
  %Inh: 0%
[5]
  %Inh: 0%
[6]
  %Inh: 24%
[7]
  %Inh: 6%
[8]
  %Inh: 27%
[9]
  %Inh: 0%
[10]
  %Inh: 0%
[11]
  %Inh: 0%
[12]
  %Inh: 2%
[13]
  %Inh: 0%
[14]
  %Inh: 0%
[15]
  %Inh: 0%
[16]
  %Inh: 0%
[17]
  %Inh: 0%
[18]
  %Inh: 0%
[19]
  %Inh: 0%
[20]
  %Inh: 0%

## Nc1nc(-c2ccc3c(N)n[nH]c3c2)cc(N2CCC[C@@H](C(=O)Nc3ccccc3)C2)n1.O=C(O)C(F)(F)F.O=C(O)C(F)(F)F [GSK2288359]
[1]
  %Inh: 16%
[2]
  %Inh: 0%
[3]
  %Inh: 0%
[4]
  %Inh: 23%
[5]
  %Inh: 0%
[6]
  %Inh: 0%
[7]
  %Inh: 0%
[8]
  %Inh: 0%
[9]
  %Inh: 0%
[10]
  %Inh: 7%
[11]
  %Inh: 8%
[12]
  %Inh: 15%
[13]
  %Inh: 6%
[14]
  %Inh: 29%
[15]
  %Inh: 0%
[16]
  %Inh: 0%
[17]
  %Inh: 0%
[18]
  %Inh: 38%
[19]
  %Inh: 0%
[20]
  %Inh: 0%

## CNc1nccc(-c2c(-c3ccc(F)cc3)ncn2C2CCN(C)CC2)n1 [SB-222903]
[1]
  %Inh: 0%
[2]
  %Inh: 9%
[3]
  %Inh: 6%
[4]
  %Inh: 0%
[5]
  %Inh: 43%
[6]
  %Inh: 0%
[7]
  %Inh: 0%
[8]
  %Inh: 0%
[9]
  %Inh: 0%
[10]
  %Inh: 0%
[11]
  %Inh: 0%
[12]
  %Inh: 0%
[13]
  %Inh: 0%
[14]
  %Inh: 0%
[15]
  %Inh: 0%
[16]
  %Inh: 0%
[17]
  %Inh: 0%
[18]
  %Inh: 0%
[19]
  %Inh: 6%
[20]
  %Inh: 3%

## CSc1nn2c(=O)cc(N3CCOCC3)nc2n1Cc1cccc(Cl)c1Cl [GSK2347225]
[1]
  %Inh: 21%
[2]
  %Inh: 0%
[3]
  %Inh: 0%
[4]
  %Inh: 9%
[5]
  %Inh: 0%
[6]
  %Inh: 44%
[7]
  %Inh: 13%
[8]
  %Inh: 6%
[9]
  %Inh: 17%
[10]
  %Inh: 17%
[11]
  %Inh: 15%
[12]
  %Inh: 30%
[13]
  %Inh: 24%
[14]
  %Inh: 0%
[15]
  %Inh: 0%
[16]
  %Inh: 0%
[17]
  %Inh: 11%
[18]
  %Inh: 17%
[19]
  %Inh: 9%
[20]
  %Inh: 1%

## Nc1nc(-c2cccnc2)c(-c2ccnc3ccccc23)s1 [GW684083]
[1]
  %Inh: 12%
[2]
  %Inh: 0%
[3]
  %Inh: 0%
[4]
  %Inh: 0%
[5]
  %Inh: 0%
[6]
  %Inh: 24%
[7]
  %Inh: 0%
[8]
  %Inh: 4%
[9]
  %Inh: 20%
[10]
  %Inh: 21%
[11]
  %Inh: 0%
[12]
  %Inh: 24%
[13]
  %Inh: 29%
[14]
  %Inh: 0%
[15]
  %Inh: 16%
[16]
  %Inh: 0%
[17]
  %Inh: 5%
[18]
  %Inh: 12%
[19]
  %Inh: 77%
[20]
  %Inh: 24%

## COc1ccc(NC(=O)c2ccc(-c3cc(-c4nnc(C)o4)ccc3C)cc2)cc1 [GW595885]
[1]
  %Inh: 0%
[2]
  %Inh: 0%
[3]
  %Inh: 0%
[4]
  %Inh: 0%
[5]
  %Inh: 0%
[6]
  %Inh: 6%
[7]
  %Inh: 0%
[8]
  %Inh: 0%
[9]
  %Inh: 0%
[10]
  %Inh: 16%
[11]
  %Inh: 0%
[12]
  %Inh: 10%
[13]
  %Inh: 19%
[14]
  %Inh: 0%
[15]
  %Inh: 0%
[16]
  %Inh: 0%
[17]
  %Inh: 10%
[18]
  %Inh: 6%
[19]
  %Inh: 0%
[20]
  %Inh: 14%

## O=C(NCCCN1CCCC1=O)c1cnc(NCc2cc(Cl)ccc2Cl)nc1NC1CCNCC1
[1]
  %Inh: 0%
[2]
  %Inh: 0%
[3]
  %Inh: 17%
[4]
  %Inh: 0%
[5]
  %Inh: 0%
[6]
  %Inh: 0%
[7]
  %Inh: 0%
[8]
  %Inh: 11%
[9]
  %Inh: 14%
[10]
  %Inh: 0%
[11]
  %Inh: 0%
[12]
  %Inh: 1%
[13]
  %Inh: 0%
[14]
  %Inh: 0%
[15]
  %Inh: 0%
[16]
  %Inh: 7%
[17]
  %Inh: 0%
[18]
  %Inh: 6%
[19]
  %Inh: 0%
[20]
  %Inh: 0%

## Nc1n[nH]c2nnc(-c3ccccc3)cc12 [SB-517389]
[1]
  %Inh: 30%
[2]
  %Inh: 0%
[3]
  %Inh: 18%
[4]
  %Inh: 3%
[5]
  %Inh: 0%
[6]
  %Inh: 0%
[7]
  %Inh: 0%
[8]
  %Inh: 0%
[9]
  %Inh: 5%
[10]
  %Inh: 11%
[11]
  %Inh: 14%
[12]
  %Inh: 29%
[13]
  %Inh: 12%
[14]
  %Inh: 1%
[15]
  %Inh: 0%
[16]
  %Inh: 0%
[17]
  %Inh: 6%
[18]
  %Inh: 28%
[19]
  %Inh: 10%
[20]
  %Inh: 10%

## CC(C)(C)c1ccc(-n2cnc3c(N)ncnc32)cc1 [SKF-97263]
[1]
  %Inh: 0%
[2]
  %Inh: 0%
[3]
  %Inh: 48%
[4]
  %Inh: 6%
[5]
  %Inh: 0%
[6]
  %Inh: 13%
[7]
  %Inh: 13%
[8]
  %Inh: 12%
[9]
  %Inh: 20%
[10]
  %Inh: 15%
[11]
  %Inh: 10%
[12]
  %Inh: 30%
[13]
  %Inh: 7%
[14]
  %Inh: 17%
[15]
  %Inh: 6%
[16]
  %Inh: 15%
[17]
  %Inh: 0%
[18]
  %Inh: 2%
[19]
  %Inh: 9%
[20]
  %Inh: 11%
